Inconclusive results are not listed. Unmarked numbers belong to inactive results. Active and inactive are the calls of the source. The call rests on the fitted dose curve; in most records, active means well fitted activation curve with a large enough effect in the signal ratio in the repeat runs (not every such curve was filed as active); inconclusive means weak or mixed curves, or effect the other way; inactive means flat fitted curve, though single readings scatter; the % refers to the signal ratio.
biological target: Estrogen receptor beta (Homo sapiens) (UniProt Q92731); test: qHTS assay to identify small molecule agonists of the estrogen receptor beta (ER-beta) signaling pathway (AID 1259377); settings: ER-beta-UAS-bla HEK293T, beta-lactamase FRET ratio, 16 h; series mostly up to 92.4 µM; activation: at the top concentration
Excerpt: U.S. Tox21 Program National Center for Advancing Translational Sciences [NCATS] NIH Chemical Genomics Center [NCGC] U.S. Environmental Protection Agency [EPA] National Institutes of Environmental Health Sciences [NIEHS] National Toxicology Program [NTP] U.S. Food and Drug Administration [FDA] Tox21 Assay Overview: Estrogen receptor (ER), a nuclear hormone receptor, plays an important role in development, metabolic homeostasis and reproduction. Two subtypes of ER, ER-alpha and ER-beta, have similar expression patterns with some uniqueness in both types. Endocrine disrupting chemicals (EDCs) and their interactions with steroid hormone receptors like ER causes disruption of normal endocrine function. To identify the compounds that activate ER signaling, an ER beta-UAS-bla GripTite cell line (Life technologies, Madison, WI, USA) containing a beta-lactamase reporter gene under the control of an Upstream Activator Sequence (UAS) was used to screen Tox21 10K compound library.
Tox21 Assay Protocol Summary: ER-beta-UAS-bla HEK293T cells were dispensed at 2,000 cells/5 uL of assay medium containing 2% charcoal stripped FBS per well into black wall/clear-bottom 1536-well plates using a Multidrop Combi (ThermoFisher Scientific, Waltham, MA) dispenser. After the assay plates were incubated at a 37C and 5% CO2 for 6 hr, 23 nL of compounds dissolved in DMSO, positive controls or DMSO only was transferred to the assay plate by a Pintool station (Kalypsys, San Diego, CA). The plates were incubated at 37C and 5% CO2 for 16 hr. Then 1 uL of LiveBLAzerTM B/G FRET substrate was added using a BioRAPTR FRD (Flying Reagent Dispenser, Aurora Discovery, San Diego, CA). After the plates were incubated at room temperature for 2 hours, fluorescence intensity was measured by an Envision plate reader (PerkinElmer, Shelton, CT).
On the % scale 0 is the no-effect control and ±100 the full control effect.

Estrogen receptor beta (Homo sapiens), sequence (Q92731 whole entry, looked up): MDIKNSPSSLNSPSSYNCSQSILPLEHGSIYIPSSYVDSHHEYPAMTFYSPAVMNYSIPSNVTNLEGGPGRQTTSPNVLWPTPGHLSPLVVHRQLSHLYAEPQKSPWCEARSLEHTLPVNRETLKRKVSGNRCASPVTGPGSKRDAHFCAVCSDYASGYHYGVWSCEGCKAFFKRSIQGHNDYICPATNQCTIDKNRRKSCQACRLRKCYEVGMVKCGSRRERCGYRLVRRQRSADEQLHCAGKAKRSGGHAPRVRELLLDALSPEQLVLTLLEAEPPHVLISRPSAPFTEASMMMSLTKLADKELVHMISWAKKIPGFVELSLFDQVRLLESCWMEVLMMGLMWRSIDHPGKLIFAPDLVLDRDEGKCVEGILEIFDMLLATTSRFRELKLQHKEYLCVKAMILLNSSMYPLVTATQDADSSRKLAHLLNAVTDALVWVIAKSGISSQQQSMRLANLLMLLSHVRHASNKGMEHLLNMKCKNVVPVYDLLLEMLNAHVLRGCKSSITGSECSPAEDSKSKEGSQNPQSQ

`c1ccc(Nc2cccc3ccccc23)cc1` was tested, and the Potency was “inactive”.

In order of rising “activation” value:
1. CC(C)(c1cc(Br)c(OCCO)c(Br)c1)c1cc(Br)c(OCCO)c(Br)c1  -6.43%
2. O=C1c2c(O)ccc([N+](=O)[O-])c2C(=O)c2c([N+](=O)[O-])ccc(O)c21  -5.25%
3. CCCCCCC(C)Nc1ccc(Nc2ccccc2)cc1 (stereo not given)  -4.99%
4. CC(C)(C)c1cc(/C=C2\SC(=N)NC2=O)cc(C(C)(C)C)c1O  -4.14%
5. CS(C)(=O)=O  -3.9%
6. C=C(C)CCCC  -3.54%
7. CCOC(=O)COc1ccc(C)cc1  -2.52%
8. CCOCOCC  -2.22%
9. CC1=C(/C=C/C(C)=C/C=C/C(C)=C\C=O)C(C)(C)CCC1  -2.07%
10. CC1CNCC(C)O1 (stereo not given)  -1.91%
11. COC(=O)CC#N  -1.18%
12. CCCCCCCCCCCCOC(=O)c1cc(O)c(O)c(O)c1  -0.657%
13. c1cc2c3c(c1)ccc1cccc(c13)C2  -0.648%
14. CC[N+](CC)(CC)Cc1ccccc1  -0.63%
15. CC(C)=CCCC(C)CCOC(=O)C(C)C (stereo not given)  -0.605%
16. CC1CCCCC1  -0.201%
17. CCCCOC(=O)C(C)CC (stereo not given)  -0.193%
18. CCC(=O)OCCc1ccccc1  0.0686%
19. C[Si](C)(C)Cl  1.27%
20. C=CC(=O)OCCN(CC)CC  1.32%
21. O=S(=O)(O)CCCN1CCOCC1  3.85%
22. CC(C)=CCCC(C)O (stereo not given)  5.29%
23. C=CC/C=C/C/C=C/C/C=C/C  5.86%
24. C=CC(=C)CCC=C(C)C  6.1%
25. O=c1cccc[nH]1  6.34%
26. O=C[C@H](O)[C@H](O)[C@H](O)CO  8.94%

In order of rising “activation” value:
1. COCC(=O)O[C@]1(CCN(C)CCCc2nc3ccccc3[nH]2)CCc2cc(F)ccc2[C@@H]1C(C)C  -8.62% [at 42.5 µM]
2. CN1CCN(C2Cc3ccccc3Sc3ccc(Cl)cc32)CC1 (stereo not given)  -6.51% [at 42.5 µM]
3. Cc1ccc(-n2[nH]c(C)c(N=Nc3cccc(-c4cccc(C(=O)O)c4)c3O)c2=O)cc1C  -5.86% [at 42.5 µM]
4. COc1cc(C(=O)NS(=O)(=O)c2ccccc2C)ccc1Cc1cn(C)c2ccc(NC(=O)OC3CCCC3)cc12  -5.67% [at 42.5 µM]
5. O=C1NCN(c2ccccc2)C12CCN(CCCC(c1ccc(F)cc1)c1ccc(F)cc1)CC2  -5.01% [at 42.5 µM]
6. CC(C(O)c1ccccc1)N(C)CCOC(c1ccccc1)c1ccccc1 (stereo not given)  -4.18% [at 42.5 µM]
7. COc1ccc(-n2nc(CCC(=O)N(C)O)cc2-c2ccc(Cl)cc2)cc1  -1.29% [at 42.5 µM]
8. CC(=O)Oc1ccc(C2(c3ccc(OC(C)=O)cc3)Oc3ccccc3NC2=O)cc1  -1.28% [at 42.5 µM]
9. NC(=O)C(=O)N/N=C/c1ccc([N+](=O)[O-])o1  -0.0424% [at 42.5 µM]
10. Nc1ncnc2c1ncn2[C@@H]1O[C@H](COP(=O)(O)O)[C@@H](O)[C@H]1O  0.376% [at 42.5 µM]
11. CCCCOc1ccc(C(=O)CCN2CCCCC2)cc1  1.27% [at 42.5 µM]
12. Clc1cc(Cl)c(-c2c(Cl)c(Cl)cc(Cl)c2Cl)cc1Cl  1.96% [at 42.5 µM]

Work on `O=S(O)O` yielded an activation of -0.957% [at 19 µM].

— PubChem BioAssay (Tox21)
